In the supplement of paper PMC10849652:
The full data set covers some 7,900 targets. This sample favours those with a hit. About 0.6% of all pairs of compound and target were hits.

Compound: CS(=O)(=O)CCNCc1ccc(-c2ccc3ncnc(Nc4ccc(OCc5cccc(F)c5)c(Cl)c4)c3c2)o1 [lapatinib]
Assay: log2 fold change, soluble protein after heating vs DMSO (PISA); higher = thermal stabilisation; K562 cells, 10 uM, 30 min; active = over 0.2 and 3.5 SD of the protein, either way, in both replicates (recomputed)
How it was run: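 K562 cells at 2×10^6 cells/mL were treated with 10 μM compound for 30 min. Aliquots were heated for 3 min across 48°C-58°C, pooled, and extracted in PBS with 0.5% NP-40 at 4°C; soluble protein was the supernatant after 21,000xg for 90 min. Soluble protein was quantified by TMTpro 16plex LC-MS/MS with channel sums equalised, and reported as log2 fold change in thermal stability against DMSO controls, with values from duplicates.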

Chain of UniProt O95453 (O95453 whole entry, looked up): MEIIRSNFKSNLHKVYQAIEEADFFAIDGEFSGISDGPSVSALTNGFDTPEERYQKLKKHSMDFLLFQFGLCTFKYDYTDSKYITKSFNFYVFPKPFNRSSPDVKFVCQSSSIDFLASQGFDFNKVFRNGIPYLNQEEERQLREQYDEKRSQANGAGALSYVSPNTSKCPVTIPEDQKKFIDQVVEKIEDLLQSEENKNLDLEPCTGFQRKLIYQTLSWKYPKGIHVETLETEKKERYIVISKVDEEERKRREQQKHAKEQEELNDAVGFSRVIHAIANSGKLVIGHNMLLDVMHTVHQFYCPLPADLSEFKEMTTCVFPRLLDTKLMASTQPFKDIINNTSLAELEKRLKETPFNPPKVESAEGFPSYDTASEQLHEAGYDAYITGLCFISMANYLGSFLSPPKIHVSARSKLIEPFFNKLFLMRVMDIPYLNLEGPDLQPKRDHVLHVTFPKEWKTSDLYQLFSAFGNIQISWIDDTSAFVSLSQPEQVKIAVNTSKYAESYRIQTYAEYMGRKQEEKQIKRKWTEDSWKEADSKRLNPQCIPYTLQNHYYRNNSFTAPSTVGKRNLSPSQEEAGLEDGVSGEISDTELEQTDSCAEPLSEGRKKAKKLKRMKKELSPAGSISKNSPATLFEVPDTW
Chain of UniProt Q9UMR5 (Q9UMR5 whole entry, looked up): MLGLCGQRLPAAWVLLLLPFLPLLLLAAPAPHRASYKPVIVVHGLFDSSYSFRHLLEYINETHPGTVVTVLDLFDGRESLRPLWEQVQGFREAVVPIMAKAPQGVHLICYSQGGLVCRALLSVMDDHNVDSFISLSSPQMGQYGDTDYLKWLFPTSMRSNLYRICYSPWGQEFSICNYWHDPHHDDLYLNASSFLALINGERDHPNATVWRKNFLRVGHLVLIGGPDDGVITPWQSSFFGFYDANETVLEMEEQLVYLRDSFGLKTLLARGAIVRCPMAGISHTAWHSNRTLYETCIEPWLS
Chain of UniProt Q9BRP1 (Q9BRP1 whole entry, looked up): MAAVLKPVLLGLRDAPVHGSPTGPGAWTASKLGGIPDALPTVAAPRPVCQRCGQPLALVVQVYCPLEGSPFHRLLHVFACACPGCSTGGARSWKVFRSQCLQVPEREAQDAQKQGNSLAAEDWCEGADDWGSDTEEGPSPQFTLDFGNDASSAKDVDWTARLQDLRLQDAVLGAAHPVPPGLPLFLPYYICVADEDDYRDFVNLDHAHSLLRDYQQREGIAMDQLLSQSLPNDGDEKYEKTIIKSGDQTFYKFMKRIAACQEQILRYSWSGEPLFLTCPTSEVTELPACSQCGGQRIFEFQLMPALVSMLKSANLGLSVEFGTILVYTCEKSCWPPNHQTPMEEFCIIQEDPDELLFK
Chain of UniProt P62333 (P62333 whole entry, looked up): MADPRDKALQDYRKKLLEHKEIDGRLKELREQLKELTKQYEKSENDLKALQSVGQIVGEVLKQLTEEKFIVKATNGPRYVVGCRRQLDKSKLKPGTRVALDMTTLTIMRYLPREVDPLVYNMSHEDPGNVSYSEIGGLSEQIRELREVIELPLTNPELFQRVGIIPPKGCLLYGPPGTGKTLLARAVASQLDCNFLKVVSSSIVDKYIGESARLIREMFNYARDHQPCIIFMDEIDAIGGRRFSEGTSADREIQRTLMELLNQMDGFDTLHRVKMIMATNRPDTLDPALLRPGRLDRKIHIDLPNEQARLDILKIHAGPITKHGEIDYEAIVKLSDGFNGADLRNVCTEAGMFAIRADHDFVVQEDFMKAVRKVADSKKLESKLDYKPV
Chain of UniProt O00628 (O00628 whole entry, looked up): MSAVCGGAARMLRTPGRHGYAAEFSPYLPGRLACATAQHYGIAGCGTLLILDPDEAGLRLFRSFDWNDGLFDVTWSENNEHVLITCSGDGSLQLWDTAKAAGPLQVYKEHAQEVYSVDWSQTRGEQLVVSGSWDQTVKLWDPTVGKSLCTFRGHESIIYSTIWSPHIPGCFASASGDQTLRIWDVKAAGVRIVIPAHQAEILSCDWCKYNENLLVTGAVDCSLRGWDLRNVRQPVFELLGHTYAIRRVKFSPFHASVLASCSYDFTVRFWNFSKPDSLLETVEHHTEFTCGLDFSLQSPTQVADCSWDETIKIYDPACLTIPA
Chain of UniProt Q8NEB9 (Q8NEB9 whole entry, looked up): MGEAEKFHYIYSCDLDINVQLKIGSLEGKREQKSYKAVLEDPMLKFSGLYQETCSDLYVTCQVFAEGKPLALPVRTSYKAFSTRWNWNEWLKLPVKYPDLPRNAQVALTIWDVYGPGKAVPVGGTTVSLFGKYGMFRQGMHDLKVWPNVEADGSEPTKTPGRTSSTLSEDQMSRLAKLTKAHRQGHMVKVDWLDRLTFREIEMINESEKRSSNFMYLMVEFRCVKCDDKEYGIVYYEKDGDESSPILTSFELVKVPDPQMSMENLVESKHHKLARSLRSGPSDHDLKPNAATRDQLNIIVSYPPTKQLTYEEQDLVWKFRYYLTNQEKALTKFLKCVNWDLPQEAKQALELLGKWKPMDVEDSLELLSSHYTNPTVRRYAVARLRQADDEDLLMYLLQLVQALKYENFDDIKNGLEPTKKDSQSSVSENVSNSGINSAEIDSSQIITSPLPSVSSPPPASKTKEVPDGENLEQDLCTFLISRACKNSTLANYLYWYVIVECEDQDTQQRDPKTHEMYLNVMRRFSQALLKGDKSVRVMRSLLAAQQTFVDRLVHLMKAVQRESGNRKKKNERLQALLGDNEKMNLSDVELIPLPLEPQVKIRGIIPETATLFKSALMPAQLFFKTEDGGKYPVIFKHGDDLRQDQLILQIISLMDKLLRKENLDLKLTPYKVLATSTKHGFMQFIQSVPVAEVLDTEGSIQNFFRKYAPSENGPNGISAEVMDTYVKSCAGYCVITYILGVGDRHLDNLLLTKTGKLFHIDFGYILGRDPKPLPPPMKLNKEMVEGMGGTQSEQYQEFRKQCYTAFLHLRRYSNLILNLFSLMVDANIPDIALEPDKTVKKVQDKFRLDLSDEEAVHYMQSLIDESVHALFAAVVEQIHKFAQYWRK
Chain of UniProt Q99575 (Q99575 whole entry, looked up): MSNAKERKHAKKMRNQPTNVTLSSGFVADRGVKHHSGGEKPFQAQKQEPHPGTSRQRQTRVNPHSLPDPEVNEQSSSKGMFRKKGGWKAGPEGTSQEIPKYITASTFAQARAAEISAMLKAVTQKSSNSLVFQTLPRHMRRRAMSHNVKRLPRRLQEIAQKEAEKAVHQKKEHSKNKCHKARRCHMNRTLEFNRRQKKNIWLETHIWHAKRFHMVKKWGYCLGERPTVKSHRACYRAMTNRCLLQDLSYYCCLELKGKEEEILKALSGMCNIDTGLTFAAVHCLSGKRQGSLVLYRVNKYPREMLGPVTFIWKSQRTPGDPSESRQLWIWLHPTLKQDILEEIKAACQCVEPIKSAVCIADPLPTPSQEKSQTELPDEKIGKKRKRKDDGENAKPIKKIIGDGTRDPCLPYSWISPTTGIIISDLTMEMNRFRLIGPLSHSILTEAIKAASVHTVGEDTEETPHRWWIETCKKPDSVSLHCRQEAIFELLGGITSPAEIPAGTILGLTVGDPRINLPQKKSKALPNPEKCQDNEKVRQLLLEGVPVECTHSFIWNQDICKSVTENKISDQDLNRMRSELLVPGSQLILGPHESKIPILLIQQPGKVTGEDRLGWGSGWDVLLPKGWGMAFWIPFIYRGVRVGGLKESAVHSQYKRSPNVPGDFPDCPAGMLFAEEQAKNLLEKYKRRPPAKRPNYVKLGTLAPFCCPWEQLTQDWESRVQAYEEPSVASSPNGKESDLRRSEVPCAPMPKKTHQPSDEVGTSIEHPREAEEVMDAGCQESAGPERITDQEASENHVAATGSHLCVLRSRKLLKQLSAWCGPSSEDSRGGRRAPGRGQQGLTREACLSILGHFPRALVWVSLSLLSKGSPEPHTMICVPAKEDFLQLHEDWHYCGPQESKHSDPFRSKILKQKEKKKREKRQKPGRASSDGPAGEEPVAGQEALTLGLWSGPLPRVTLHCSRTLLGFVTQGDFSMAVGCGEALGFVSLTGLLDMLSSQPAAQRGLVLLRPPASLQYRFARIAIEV
Chain of UniProt Q9UHX1 (Q9UHX1 whole entry, looked up): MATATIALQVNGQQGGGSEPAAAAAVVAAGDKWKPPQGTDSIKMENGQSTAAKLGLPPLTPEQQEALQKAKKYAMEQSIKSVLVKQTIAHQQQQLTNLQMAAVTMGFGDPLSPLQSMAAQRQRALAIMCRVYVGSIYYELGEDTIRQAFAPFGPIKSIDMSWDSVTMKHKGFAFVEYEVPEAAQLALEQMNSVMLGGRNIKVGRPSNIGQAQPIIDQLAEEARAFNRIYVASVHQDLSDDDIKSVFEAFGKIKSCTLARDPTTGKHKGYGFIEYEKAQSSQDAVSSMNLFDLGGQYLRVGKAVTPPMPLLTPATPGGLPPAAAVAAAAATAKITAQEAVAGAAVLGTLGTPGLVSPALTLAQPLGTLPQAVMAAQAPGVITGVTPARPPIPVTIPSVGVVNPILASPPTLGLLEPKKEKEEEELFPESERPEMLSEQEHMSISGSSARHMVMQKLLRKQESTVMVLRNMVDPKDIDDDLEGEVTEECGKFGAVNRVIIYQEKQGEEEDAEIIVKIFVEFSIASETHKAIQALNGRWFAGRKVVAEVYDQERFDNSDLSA
Chain of UniProt Q9UG56 (Q9UG56 whole entry, looked up): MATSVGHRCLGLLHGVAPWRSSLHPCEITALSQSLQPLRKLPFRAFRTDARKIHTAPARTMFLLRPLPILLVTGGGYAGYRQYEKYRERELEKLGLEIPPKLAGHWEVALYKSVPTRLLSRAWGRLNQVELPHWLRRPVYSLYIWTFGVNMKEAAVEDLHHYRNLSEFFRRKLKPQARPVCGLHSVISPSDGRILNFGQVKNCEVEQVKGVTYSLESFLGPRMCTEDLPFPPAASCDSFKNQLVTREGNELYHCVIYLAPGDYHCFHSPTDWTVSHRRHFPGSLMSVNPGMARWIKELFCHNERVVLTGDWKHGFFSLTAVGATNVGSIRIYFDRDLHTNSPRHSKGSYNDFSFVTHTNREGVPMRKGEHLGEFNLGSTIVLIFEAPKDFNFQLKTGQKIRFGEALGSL
Chain of UniProt Q9Y2Y1 (Q9Y2Y1 whole entry, looked up): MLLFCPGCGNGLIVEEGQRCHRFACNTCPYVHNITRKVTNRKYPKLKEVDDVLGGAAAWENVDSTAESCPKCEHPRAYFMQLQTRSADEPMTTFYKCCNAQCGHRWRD

log2 fold change, inactive:
PDCD6 (UniProt O75340) -0.035
PRKAR1B (UniProt P31321) 0.004
PPP4R3B (UniProt Q5MIZ7) 0.047
PUF60 (UniProt Q9UHX1) 0.063
PISD (UniProt Q9UG56) -0.009
PJA2 (UniProt O43164) -0.001
PECAM1 (UniProt P16284) -0.021
PTTG1 (UniProt O95997) -0.013
PIK3C3 (UniProt Q8NEB9) 0.021
PARN (UniProt O95453) -0.028
POMP (UniProt Q9Y244) -0.022
POLR3K (UniProt Q9Y2Y1) 0.057
PPT1 (UniProt P50897) -0.038
PTDSS1 (UniProt P48651) 0.04
PPT2 isoform 3 (UniProt Q9UMR5) 0.035
PIK3R1 (UniProt P27986) -0.005
PIR (UniProt O00625) 0.018
PRKCB isoform 2 (UniProt P05771) -0.008
POP1 (UniProt Q99575) 0.084
PLBD1 (UniProt Q6P4A8) 0.03
PEX7 (UniProt O00628) -0.032
PSMC6 (UniProt P62333) 0.049
PDCD2L (UniProt Q9BRP1) -0.048
